Laboratory results from PubChem BioAssay AID651601 (Sanford-Burnham Center for Chemical Genomics, 2012).
Activity calls are given as the source filed them.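 Rule for the calls: active = CXCR6 mean IC50 below 15 µM, and neither CCR6 nor CXCR5 mean IC50 under five times that; inactive = the rest.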

These molecules were tested against C-X-C chemokine receptor type 6 (Homo sapiens) (UniProt O00574) (assay: chemokine receptor panel antagonism: CCR6, CXCR5, CXCR6, profiling panel, selectivity assay for CXCR6 antagonist project, cell-based, CHO-K1 PathHunter beta-arrestin, luminescence (AID 651601)). Conditions: antagonist mode, mean of runs.
Chain of C-X-C chemokine receptor type 6 (Homo sapiens) (O00574 whole entry, looked up): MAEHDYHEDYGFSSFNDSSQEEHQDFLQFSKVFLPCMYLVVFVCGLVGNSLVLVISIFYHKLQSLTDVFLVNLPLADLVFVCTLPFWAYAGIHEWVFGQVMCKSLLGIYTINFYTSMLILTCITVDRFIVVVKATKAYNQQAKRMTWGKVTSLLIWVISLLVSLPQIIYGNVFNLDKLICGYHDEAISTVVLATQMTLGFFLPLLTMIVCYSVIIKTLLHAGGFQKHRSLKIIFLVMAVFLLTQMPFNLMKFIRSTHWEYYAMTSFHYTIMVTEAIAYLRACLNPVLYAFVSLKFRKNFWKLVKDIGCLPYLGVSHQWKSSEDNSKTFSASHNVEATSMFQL

Row | Structure (SMILES) | outcome
1 | COc1cc(C(=O)NC2CC3CCCC(C2)N3CC(=O)Nc2ccccc2)cc(OC)c1OC (stereo unspecified) | active
2 | CN(C)c1ccc(NC(=O)CN2C3CCCC2CC(NC(=O)c2ccccc2)C3)cc1 (stereo unspecified) | inactive
3 | O=C(CN1C2CCCC1CC(NC(=O)c1ccccc1)C2)Nc1ccccc1C(F)(F)F (stereo unspecified) | inactive
4 | COc1cccc(C(=O)NC2CC3CCCC(C2)N3CC(=O)Nc2ccc(N(C)C)cc2)c1 (stereo unspecified) | inactive
5 | COc1cccc(C(=O)NC2CC3CCCC(C2)N3CC(=O)Nc2ccccc2C(F)(F)F)c1 (stereo unspecified) | inactive
6 | O=C(CN1C2CCCC1CC(NC(=O)c1ccccc1)C2)Nc1ccccc1 (stereo unspecified) | inactive
